Bioassay records (PubChem)
Most compounds without a hit are left out; they make up all but 3.1% or so of the library.
HIF act: HIF pathway transcriptional activation; U2OS HRE-luciferase reporter, luminescence; normalized: DMSO 0%, desferrioxamine 100%; activation, % at 7.5 µM (by protocol); hit rate 0.32% among 300,000; AID 1910;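 active = mean activation of at least 10% of the iron chelator positive control signal, with at least half of replicates also reaching 10%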
ARNT TACC3 PPI: disruptors of human ARNT/TACC3 interaction | inhibition, % at 9.99 µM | AID 623870 | hit rate 0.66% among 390,000 | Q9Y6A5 | AlphaScreen His-ARNT PAS-B/GST-TACC3 binding, luminescence; TACC3 fragment carries E629A point mutation;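 active = mean inhibition of replicates at least 50% and at least half of replicates each reaching 50%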;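 also: 0% = complete ARNT plus TACC3 wells and 100% = ARNT alone without TACC3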
HSP90 refold inh: inhibitors of HSP90 luciferase refolding in rabbit reticulocyte lysate | AID 1789 | hit rate 0.91% among 290,000 | luciferase refolding luminescence, 3 h | inhibition, % at 5.6 µM;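 active = inhibition above the screen-wide mean plus 3 SD, computed separately per campaign, cut at about 16% in these data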;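 also: 0% = DMSO wells and 100% = 60 µM geldanamycin wells; inhibitors lower the luminescence because luciferase stays unfolded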
HSF-1 act: increases HSF-1 driven luciferase reporter signal; NIH3T3-HGL HSF-1 luciferase reporter, MG132, 8 h; 100% = twice DMSO control signal; activation, % at 9 µM; hit rate 1.7% among 300,000; AID 504408;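 active = mean replicate activation of at least 50% with a set share of replicates each reaching 50%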;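 also: 0% = median of the neutral control wells and 100% = twice that signal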
HSF1 inhib: HSF1 inhibition. NIH3T3-HGL HSE-luciferase, MG132-induced, luminescence 8 h; stronger effect = lower value. activity change, negative = inhibition, % at 7.5 µM (by protocol). hit rate 0.77% among 300,000;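 active = more than half of replicate wells show activity change below -50%, luminescence cut by over half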;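 also: luciferase reports HSF-1 transcriptional activity via heat shock element; 0% = median of DMSO wells and -100% = zero luminescence signal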
* marks the source's active call; other numbers are inactive results; . = no result given; + = active, no number.

SMILES | HIF act | ARNT TACC3 PPI | HSP90 refold inh | HSF-1 act | HSF1 inhib
Fc1ccc(/C=N/NC(=S)Nc2ccc(Cl)cc2)cc1F | 5 | -9 | -7 | 56* | 34
CCCC#Cc1cnc2c(c1)C(=O)N([C@H](C)CO)C[C@@H](C)[C@H](CN(C)C(=O)Nc1ccccc1OC)O2 | . | 3 | . | . | .
CCOc1cc(/C=C2\C(=O)N(Cc3ccc(C)cc3)C(C)=C2C(=O)OC)ccc1O | 0 | 16 | 3 | 77* | 53
O=C(CN1C(=O)S/C(=C/c2cccn2-c2ccc(O)cc2)C1=O)N1CCCC1 | -2 | 6 | 3 | 3 | 10
COc1cc(C(O)P(=O)(OC2CCCCC2)c2ccc(N(C)C)cc2)cc(OC)c1OC (stereo not given) | 1 | 5 | 0 | 57* | 28
N#C/C(=C/c1ccc(F)cc1)c1nc(CCN2C(=O)c3ccccc3C2=O)cs1 | 0 | -5 | 2 | 11 | 0
Nn1c(SCc2nc3ccccc3[nH]2)nnc1-c1cccnc1 | 0 | 7 | 3 | 23 | 5
O=C(NNC(=O)c1cc2cc(Br)ccc2oc1=O)c1ccc(O)cc1 | 0 | -5 | -3 | -9 | -4
CCOc1ccc(NC(=O)c2cc3ccccc3cc2OC)cc1 | 5 | 25 | 1 | 75* | 22
O=c1nc(/C=C/c2cc([N+](=O)[O-])ccc2Cl)cc(C(F)(F)F)[nH]1 | 0 | -7 | 0 | 75* | 43
CCn1cc([N+](=O)[O-])c(C(=O)Nc2ccn(Cc3ccccc3)n2)n1 | 0 | -15 | 5 | -2 | -14
COc1ccc(CC(=O)Nc2ccc(-c3cn4ccccc4n3)cc2)cc1 | 2 | -1 | 1 | 184* | 126
CNC(=O)C[C@@H]1CC[C@@H]2[C@@H](COc3ccc(NC(=O)c4cc(F)cc(F)c4)cc3C(=O)N2C)O1 | . | -3 | . | . | .
O=C(N/N=C/c1ccccn1)C(=O)N1CCCCCC1 | 0 | 53* | -4 | 3 | -11
S=c1[nH]nc(-c2cnccn2)n1-c1ccccc1 | 0 | 8 | 6 | -75 | -67*
CCCCOc1ccc(C(=O)Oc2cc(C)[nH]c(=O)c2[N+](=O)[O-])cc1 | 0 | 46* | 1 | 1 | -2
O=C1c2cccc(O)c2C(=O)c2c(O)cc(CO)cc21 | 0 | . | . | 1 | 3
NC(=O)c1nsc(C(=O)N(c2ccc3c(c2)OCCO3)C(C(=O)NCC2CCCO2)c2ccc(F)cc2)c1N (stereo not given) | -1 | 1 | 7 | -54 | -54*
CCCn1c(SCC(=O)c2c(C)[nH]c(C)c2C(=O)OCC)nc2ccccc21 | 0 | 1 | -1 | -70 | -61*
CC1CC(=O)N(CC(=O)NCc2ccc3c(c2)OCO3)c2ccccc2S1 (stereo not given) | 0 | -9 | 4 | 23 | 10
O=C1C=CC(O)(c2cc(=O)c3c(O)cc(O)cc3o2)C=C1 | -3 | 15 | 10 | -93 | -91*
COc1cc(C=O)ccc1OC(=O)c1ccc(C(C)C)cc1 | 0 | 15 | -2 | -93 | -91*
Cc1ccc(OCCn2c(=O)n(C)c3ccccc32)cc1 | 2 | 0 | -1 | 59* | 28
COc1ccc(OCC(O)CN2CCN(Cc3ccc4c(c3)OCO4)CC2)cc1 (stereo not given) | 1 | 47* | 1 | -12 | -1
Cc1cccc(/C=C(\C(=O)O)c2ccc(S(=O)(=O)N3CCCC3)s2)c1 | . | 45* | . | . | .
SMILES | HIF act | ARNT TACC3 PPI | HSP90 refold inh | HSF-1 act | HSF1 inhib
C[C@@H]1CN([C@@H](C)CO)C(=O)c2cc(NC(=O)c3ccncc3)ccc2O[C@@H](C)CCCCO[C@@H]1CN(C)S(=O)(=O)c1cn(C)cn1 | . | -8 | . | . | .
COCCNc1nc2sc3c(c2c(=O)n1Cc1ccco1)CCCCC3 | 3 | -2 | 4 | -43 | -30
C[C@H]1CN([C@@H](C)CO)C(=O)c2cc(NC(=O)c3ccncc3)ccc2O[C@@H]1CN(C)S(=O)(=O)c1ccc(Cl)cc1 | . | 6 | . | . | .
CCCc1c(C(=O)N/N=C/c2cccc(OCc3ccc(F)cc3)c2)nnn1-c1nonc1N | -1 | 1 | -1 | 19 | 7
CCC(=O)N1CCN(c2ccc(NC(=O)c3ccccc3)cc2)CC1 | 0 | -3 | 2 | 2 | -3
C=CCn1c(=NC(=O)C2CCCCC2)sc2cc(NC(C)=O)ccc21 | 0 | -11 | 1 | -6 | -6
CC(=O)Nc1ccc(N/C=C/C(=O)c2ccccc2)cc1 | 4 | 1 | 0 | 10 | 2
CCC(=O)Nc1ccc2c(c1)C(=O)N(C)C[C@@H](OC)[C@@H](C)CN(Cc1ccccc1)[C@@H](C)CO2 | . | -9 | . | . | .
S=c1[nH]nc(-c2ccco2)n1/N=C/C(Cl)=C/c1ccccc1 | 4 | 1 | 3 | 182* | 142
O=C(C[C@@H]1C[C@@H]2c3cc(NC(=O)Nc4ccccc4)ccc3O[C@@H]2[C@H](CO)O1)NCc1cccc(F)c1 | . | 2 | . | . | .
C[C@@H]1CCCCO[C@H](CN(C)Cc2ccncc2)[C@H](C)CN([C@@H](C)CO)C(=O)c2cc(NC(=O)CCCN(C)C)ccc2O1 | . | 8 | . | . | .
C[C@@H]1CN([C@H](C)CO)C(=O)Cc2cc(NC(=O)CCN3CCOCC3)ccc2O[C@H]1CN(C)C(=O)Nc1ccc2c(c1)OCO2 | . | 46* | . | . | .
COc1ccc2nc3cc(Cl)ccc3c(Nc3cc(C(C)C)c(O)cc3C)c2c1 | -6 | -17 | 5 | 187* | 146
Cc1ccc(S(=O)(=O)N2C[C@H](O)COC[C@H]3O[C@@H](CC(=O)N[C@@H]4CCN(Cc5ccccc5)C4)CC[C@@H]32)cc1 | . | 3 | . | . | .
C[C@H](CO)N1C[C@H](C)[C@H](CN(C)C(=O)Nc2ccccc2)Oc2ncc(C3=CCCCC3)cc2C1=O | . | 2 | . | . | .
C[C@@H]1CN([C@H](C)CO)C(=O)c2cc(C3=CCCCC3)cnc2O[C@H]1CN(C)C(=O)Cc1cccnc1 | . | + | . | . | .
COc1cc2c(cc1OC)-c1cc(NC3CCCCC3)nc(=O)n1CC2 | -1 | 46* | 1 | 9 | -6
NCC[C@H]1CC[C@@H](NC(=O)C2CCCC2)[C@H](CO)O1 | . | 30 | . | . | .
COc1ccccc1OCC(=O)NCCSCc1ccccc1Cl | 0 | -6 | 0 | 27 | 16
c1ccc(Cc2cc(-c3ccccc3)on2)cc1 | 2 | -16 | 0 | 71* | 24
CC(=O)OCCn1c(C)[n+](CCOC(C)=O)c2cc(Cl)c(Cl)cc21 | 0 | -5 | 0 | 4 | -5
CC1CCc2c(sc(NC(=S)NC(=O)c3ccccc3)c2C#N)C1 (stereo not given) | 1 | -1 | 1 | 59* | 33
CCOc1cc(/C=C(/C#N)c2nc3ccccc3[nH]2)ccc1OCc1ccc(C(=O)O)o1 | 0 | 59* | 1 | 3 | 0
CCOc1ccc2nc(NC(=O)c3ccccn3)sc2c1 | -1 | 14 | 7 | 20 | 10
CCOc1ccc(NC(=S)NC(=O)c2ccco2)cc1 | -24 | -4 | -1 | 52* | 26
Nc1nc(Nc2ccccc2)sc1C(=O)c1ccccc1 | 5 | 6 | 2 | 62* | 25
